Data as given in PubChem BioAssay AID1053173 (Broad Institute, 2014).
Screen size: about 1,500 compounds; about 390 (26%) were called active. No rule for the calls is given here. Not all results are given here. Entries with a potency or affinity are not part of this list.

Target: Histone-lysine N-methyltransferase NSD2 (Homo sapiens) (UniProt O96028)
Assay: NSD2 methyltransferase inhibitors, dose response, biochemical, AlphaScreen, cherry-picked samples (AID 1053173);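 also: 0% = neutral control wells and -100% = positive control wells on each plate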
Settings: NSD2 H4 peptide methylation, 120 min; series mostly up to 10 µM; activity change, negative = inhibition: at the top concentration

Chain of Histone-lysine N-methyltransferase NSD2 (Homo sapiens) (O96028 whole entry, looked up): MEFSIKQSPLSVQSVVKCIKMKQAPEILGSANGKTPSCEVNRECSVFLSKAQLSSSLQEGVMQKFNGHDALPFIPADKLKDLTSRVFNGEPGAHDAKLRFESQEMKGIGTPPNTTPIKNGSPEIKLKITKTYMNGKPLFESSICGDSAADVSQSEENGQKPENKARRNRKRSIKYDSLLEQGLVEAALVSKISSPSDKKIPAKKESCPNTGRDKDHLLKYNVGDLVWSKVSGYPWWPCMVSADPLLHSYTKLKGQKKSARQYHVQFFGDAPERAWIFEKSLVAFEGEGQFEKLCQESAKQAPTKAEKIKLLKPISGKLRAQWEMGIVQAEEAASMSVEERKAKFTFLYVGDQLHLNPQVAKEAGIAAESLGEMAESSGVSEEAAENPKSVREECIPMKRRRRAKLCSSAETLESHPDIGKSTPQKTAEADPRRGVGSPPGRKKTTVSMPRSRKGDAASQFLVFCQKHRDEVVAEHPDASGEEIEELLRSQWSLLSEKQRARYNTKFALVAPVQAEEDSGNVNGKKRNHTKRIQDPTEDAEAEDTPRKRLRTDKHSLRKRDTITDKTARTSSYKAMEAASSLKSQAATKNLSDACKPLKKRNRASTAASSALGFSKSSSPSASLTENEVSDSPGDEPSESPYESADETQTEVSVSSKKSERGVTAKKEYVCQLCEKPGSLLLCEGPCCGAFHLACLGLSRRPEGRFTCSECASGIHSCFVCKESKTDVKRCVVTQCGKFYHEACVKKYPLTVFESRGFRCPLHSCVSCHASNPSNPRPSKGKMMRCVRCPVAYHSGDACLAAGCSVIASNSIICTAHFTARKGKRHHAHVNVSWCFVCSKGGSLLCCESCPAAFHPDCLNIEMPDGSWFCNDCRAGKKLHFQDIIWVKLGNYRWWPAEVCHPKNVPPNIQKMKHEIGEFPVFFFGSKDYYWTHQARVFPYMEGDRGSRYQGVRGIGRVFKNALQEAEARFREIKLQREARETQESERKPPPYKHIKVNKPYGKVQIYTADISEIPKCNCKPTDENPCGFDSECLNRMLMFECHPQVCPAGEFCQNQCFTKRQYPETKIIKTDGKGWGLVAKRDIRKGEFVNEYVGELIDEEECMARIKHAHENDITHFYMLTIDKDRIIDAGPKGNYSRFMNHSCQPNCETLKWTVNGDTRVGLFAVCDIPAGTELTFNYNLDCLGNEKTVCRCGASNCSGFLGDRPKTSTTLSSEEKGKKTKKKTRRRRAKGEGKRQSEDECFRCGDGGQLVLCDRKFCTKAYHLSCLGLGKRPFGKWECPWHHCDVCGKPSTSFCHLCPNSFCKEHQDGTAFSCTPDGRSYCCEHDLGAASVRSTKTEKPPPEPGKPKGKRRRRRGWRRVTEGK

Activity change, negative = inhibition, inactive:
COc1ccc(/C=C2/C(=O)N(c3c(F)c(F)c(F)c(F)c3F)N=C2C)cc1 0.848%
O=C(COc1ccc(S(=O)(=O)N2CCCC2)cc1)Nc1ccc(F)cc1 1.47%
O=C(O)CC(C(=O)O)N1C(=O)/C(=C/c2ccc(-c3nc4ccccc4s3)o2)SC1=S (stereo unspecified) -6.38%
O=C(O)COc1ccc(/C=C/C(=O)c2ccc3ccccc3c2)cc1 -9.29%
O=C(CNC(=O)c1ccccc1)Oc1ccc([N+](=O)[O-])cc1 -4.16%
C=CCC1CCCCC1=C(C#N)c1ccccc1 (stereo unspecified) -3.42%
NC1=NC(=Nc2ccc(Br)cc2)c2ccccc21 -5.36%
CC(=O)Nc1ccc(S(=O)(=O)/N=C2/NC(=O)/C(=C\c3ccco3)S2)cc1 -9.65%
Cc1[nH][nH]c(=O)c1C(c1c(C)[nH][nH]c1=O)c1cn(C)c2ccccc12 -2.97%
Cc1[nH][nH]c(=O)c1C(c1ccc(-c2ccc(Cl)c(C(=O)O)c2)o1)c1c(C)[nH][nH]c1=O -7.88%
COc1ccc2c(c1)Cc1sc(NC(=O)c3cccnc3)nc1-2 4.51%
Cc1ccc(N2CN=c3s/c(=C\c4ccccn4)c(=O)n3C2)cc1 -0.608%
COc1ccc(C=C(c2nc3ccccc3s2)c2nc3ccccc3s2)cc1O -9.17%
Cc1c(-c2cccc(Cl)c2)nc2ccccc2c1C(=O)OC/C(O)=C(\C#N)c1nc2ccccc2[nH]1 -3.82%
O=C(NC1CCCc2ccccc21)c1ccccc1OC(F)F (stereo unspecified) 0.349%
O=C1Nc2ccc(S(=O)(=O)NCc3ccco3)c3cccc1c23 0.667%
COc1ccc(NC2CCCN(C(=O)c3ccccc3N3CCOCC3)C2)cc1OC (stereo unspecified) -0.733%
Cn1c(NNC(=O)c2c(F)cccc2F)cc(=O)n(C)c1=O 6%
Cc1[nH][nH]c(=O)c1C(c1ccc(-c2ccccc2C(=O)O)o1)c1c(C)[nH][nH]c1=O -9.78%
Nc1nonc1-c1nc2ccccc2n1CC(=O)N/N=C/c1ccc(-c2ccccc2C(=O)O)o1 -10.2%
O=C(CSc1n[nH]c(-c2ccncc2)n1)Nc1ccc(Cl)c(Cl)c1 -5.23%
Cc1ccc(-c2ccc(/C=N/NC(=O)CN3CCOCC3)o2)cc1[N+](=O)[O-] -0.384%
Cc1nnc(N/N=C\c2ccc(-c3cccc(C(=O)O)c3)o2)n1N 1.17%
COc1cc(CC(=O)NCC2COc3ccccc3O2)cc(OC)c1OC (stereo unspecified) 4.11%
O=C(CCN1CCOCC1)NCC1COc2ccccc2O1 (stereo unspecified) 4.15%
COc1cc(C(=O)NC2CCCc3ccccc32)cc(OC)c1OC (stereo unspecified) -3.18%
CN(C)/C=C1\C=C2C(=O)c3ccccc3N2C1=O -11.9%
Cc1c(C)c2cc(Cl)c(O)c(CN(C)C)c2oc1=O -4.88%
Nc1nonc1C(=O)NCCNC(=O)c1ccccc1F 4.89%
O=C(Nc1cccnc1)c1ccc(COc2ccccc2Cl)o1 -3.23%
CNc1ccc(Br)cc(C(=O)/C=C/c2ccc(OC)cc2)c1=O -11.9%
O=C(CCc1nnc(CCCCc2ccccc2)o1)NC1CCCC1 0.963%
Cc1ccc(-n2nc(C(=O)NCc3ccc(C)o3)c3c4ccccc4n(C)c3c2=O)cc1 -0.692%
CC(C)(C#N)NC(=O)C1CCCN1S(=O)(=O)c1ccc2ccccc2c1 (stereo unspecified) -3.31%
Cc1ccc2cccc(NC3OC(=O)c4ccccc43)c2n1 (stereo unspecified) -5.91%
COc1cc(C(=O)Nn2c(O)c(C3=c4ccccc4=NC3=O)sc2=S)ccc1O 1.57%
CC(=O)N1CCN(c2ccccc2NC(=O)c2ccc3ccccc3c2)CC1 4.94%
CN1CCN(c2ccc(NC(=O)COc3ccc4ccccc4c3)cc2)CC1 6.91%
COc1c(F)c(F)c(C(=O)Nc2cccc(Cl)c2N2CCOCC2)c(F)c1F -1.41%
Nc1c2c(=O)oc(-c3ccccc3)cc2nn1-c1ccccc1 0.608%
Cc1ccccc1-c1ocnc1C(=O)Nc1ccccc1NC(=O)c1ccccn1 -3.59%
O=C(N/N=C/c1cc2c(cc1[N+](=O)[O-])OCO2)c1ccccn1 1.47%
O=C(Nc1cccc(C(F)(F)F)c1)c1cc(-c2ccco2)on1 -0.125%
Cc1cccc(N2CCN(S(=O)(=O)c3c(C)nc4scc(C)n4c3=O)CC2C)c1 (stereo unspecified) 4.46%
O=C(Nc1cc(S(=O)(=O)Nc2ccccc2F)ccc1Cl)c1ccc(F)cc1F -4.71%
CC1CC(C)CN(C(=O)C2CCN(S(=O)(=O)c3cccs3)CC2)C1 (stereo unspecified) -1.91%
Cn1c(=O)c2c(nc(CN3CCc4ccccc4C3)n2CCc2ccccc2)n(C)c1=O -0.06%
Cc1ccccc1-n1nc(C)c2c1N=C1C(Cl)=CC(Cl)=CN1C2c1ccc(C(=O)O)cc1 (stereo unspecified) -5.97%
CC(C)N(Cc1ccccc1)C(=O)C1CCCN(c2ncnc3c2nc2n3CCCCC2)C1 (stereo unspecified) -1.45%
COc1ccc(NC(=O)c2ccc(F)c(F)c2)c2ccccc12 2.95%
c1ccc(-c2cc(-c3ccccc3)n3ncnc3n2)cc1 -0.881%
COCCNC(=O)Cc1c(C)c2c(cc(C)c3c(C)coc32)oc1=O -2.39%
CC1CCN(C(=O)CN(Cc2ccc(Cl)cc2)S(C)(=O)=O)CC1 -3.55%
CCc1ccccc1NC(=O)CSc1nc2n[nH]c(C)c2c(=N)n1-c1cccc(OC)c1 0.33%
CSc1ccccc1NC(=O)CN(C)C(=O)COc1ncnc2ccccc12 4.86%
CC(NC(=O)COC(=O)c1ccc([N+](=O)[O-])s1)c1ccccc1 (stereo unspecified) -0.22%
COCCOC(=O)C1=C(C)NC(C)=C(C(=O)OC(C)C)C1c1cccc([N+](=O)[O-])c1 (stereo unspecified) -0.917%
Nn1cnnc1N/N=C\c1ccc(-c2ccccc2[N+](=O)[O-])o1 -6.2%
Cc1nnc(N/N=C/c2ccc(-c3ccccc3F)o2)n1N -3.53%
CC(C)c1ccc(NC(=S)N2CCCC(c3ccc(F)cc3)=N2)cc1 6.21%
Cc1ccc(NC(=S)N2CCC(NC(=O)c3cccc(F)c3)CC2)cc1 4.83%
COc1ccc(S(=O)(=O)N2CCCC(C(=O)NCCCn3ccnc3)C2)cc1OC (stereo unspecified) -0.379%
CC1CN(c2nc3c(c(=O)n(Cc4ccc(Cl)cc4)c(=O)n3C)n2C)CC(C)O1 (stereo unspecified) 0.136%
O=c1c2c(n3cnnc3n1-c1ccccc1)-c1ccccc1CC21CCCC1 0.452%
N#Cc1cc(-c2ccccc2)nnc1Oc1ccccc1Cl -2.46%
CCN(CC)S(=O)(=O)c1ccc(-c2cn3cc(Cl)ccc3n2)cc1 4.2%
COc1ccc(C(=O)N(Cc2cccs2)C2CCS(=O)(=O)C2)cc1 (stereo unspecified) -0.94%
CCOC(=O)Nc1cc(C(=O)OC)ccc1C -1.18%
O=C(Nc1ccc(Br)cc1)c1ccc(-n2cnnn2)cc1 -2.68%
Cc1cc(C(=O)COc2cccc(-n3cnnn3)c2)c(C)n1-c1ccccc1 -0.173%
O=C(C1CC1)N1CCc2[nH]c3ccccc3c2C1 -2.06%
C=CCn1c(N)c(C(=O)NCC2CCCO2)c2nc3ccccc3nc21 (stereo unspecified) 2.42%
COc1ccccc1NC1C=CS(=O)(=O)C1 (stereo unspecified) -0.449%
CC1CCCC(C)N1C(=O)COC(=O)c1ccc([N+](=O)[O-])o1 (stereo unspecified) -9.53%
COc1ccccc1NC(=O)c1ccccc1NS(=O)(=O)N1CCCC1 -2%
O=C1ON=C(c2ccccc2)/C1=C/c1ccc(O)cc1 -0.931%
CCN1CCc2nc3ccccc3c(C(=O)Nc3ccc(NC(C)=O)cc3)c2C1 -11.6%
Nc1nc(Nc2ccccc2F)nc(NCCO)c1[N+](=O)[O-] 2.06%
CCCCn1c(=O)[nH]c2nc3cc(N)ccc3nc2c1=O 0.883%
COc1ccc(C(=O)NCc2nnc(SCC(=O)Nc3cc(C)cc(C)c3)o2)cc1OC -0.567%
COc1ccc(/C=N/Nc2nnc(C)n2N)cc1OC -5.85%
Cc1nnc(N/N=C/c2ccccc2O)n1N 0.875%
CN(C)S(=O)(=O)c1ccc(NC(=O)CCNC(=O)c2ccco2)cc1 3.08%
CC(=O)c1cccc(NC(=O)CC2CCCC2)c1 -1.9%
Cc1nc2ccc(S(=O)(=O)N3CCCCC3)cc2s1 -1.08%
CC(=O)NCCN1C(=O)C2C3c4ccccc4C(c4ccccc43)C2C1=O (stereo unspecified) 4.66%
CCOC(=O)c1sc2nc(C)nc(NC3CCC(O)CC3)c2c1C (stereo unspecified) 0.285%
CCCCC(=O)OCc1cn(-c2ccc(Cl)cc2)nn1 -2.69%
Cc1cccc(NC(=O)C2CCN(C(=O)NCc3ccccc3)CC2)c1C 2.02%
CN1C(=O)C(CCC(=O)O)NC1=S (stereo unspecified) -0.941%
Cc1cccc(NC(=O)CSCC(=O)NCc2cccc(C(F)(F)F)c2)c1 -1.1%
O=C(NCCCO)c1ccc2nc(-c3ccco3)c(-c3ccco3)nc2c1 -10.6%
O=C(O)c1cc(-c2ccco2)nn1-c1ccc(Cl)cc1 -13.9%
O=C1CCN(Cc2ccccc2)N1 7.16%
COc1ccc2c(c1)Cc1sc(NC(=O)c3cccs3)nc1-2 -6.4%
COc1ccc(C(=O)OCC(=O)Nc2c(C)n(C)n(-c3ccccc3)c2=O)cc1 5.18%
O=Nc1ccc(O)c2ncccc12 1.26%
Cc1ccc(C#N)c(SCc2ccccc2F)n1 -0.897%
O=c1[nH]c(NCCO)c(N=Cc2ccccc2)c(=O)[nH]1 0.744%
COc1ccc(C2CCc3cc4c(cc3C2=NOC(C)=O)OCO4)cc1OC (stereo unspecified) -3.53%
Cc1cc(C)n(CC(O)COc2c(C)cccc2C)n1 (stereo unspecified) 0.908%
O=C(CN1CCOCC1)NCCNC(=O)CN1CCOCC1 1.46%
CCNC(=O)C1(C)CCCN(C(=O)c2ccc3ccccc3n2)C1 (stereo unspecified) 2.47%
NC(=O)COC(=O)c1ccc(Cl)c(S(=O)(=O)N2CCN(c3ccc(F)cc3)CC2)c1 -3.71%
Cc1ccc(CC(=O)Nc2nncs2)cc1 -3.28%
COc1cc(NC(=O)c2ccccc2)c(OC)cc1NC(=O)CSc1[nH]c(=O)cc(C)c1C#N -2.43%
CCc1sc(C(=O)Nc2nc(C)cs2)cc1C -1.21%
Cc1ccc2cccc(OCc3ccc(Br)cc3)c2n1 0.04%
CC(Nc1ccc2ccccc2c1)C(=O)N/N=C/c1ccncc1 (stereo unspecified) 1.12%
Cc1sc2nc[nH]c(=S)c2c1-c1ccccc1 -1.69%
O=c1[nH]nc(Br)c(=O)n1C(c1ccccc1)c1ccccc1 1.07%
